Measurements: PubChem BioAssay AID1259341 (Broad Institute, 2017)
A number with no mark means an inactive call. Calls of active or inactive are those of the source.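 The calls were made as follows: active = activity change under -35% in any replicate well, with more than 20 beads read in that well; inactive = the rest.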

biological target: Caspase recruitment domain-containing protein 9 (Homo sapiens) + E3 ubiquitin-protein ligase TRIM62 (Homo sapiens) (UniProt Q9H257+Q9BVG3); experiment: CARD9/TRIM62 protein interaction inhibitors – cell lysate, HEK293FT lysates, Luminex bead ELISA, primary screen (AID 1259341); conditions: PE fluorescence, stronger effect = lower value, concentration not given here;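 also: PE anti-Flag signal of Flag-CARD9 captured by myc-TRIM62 beads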
Sequence (Q9BVG3 whole entry, looked up, the tested form may be a part): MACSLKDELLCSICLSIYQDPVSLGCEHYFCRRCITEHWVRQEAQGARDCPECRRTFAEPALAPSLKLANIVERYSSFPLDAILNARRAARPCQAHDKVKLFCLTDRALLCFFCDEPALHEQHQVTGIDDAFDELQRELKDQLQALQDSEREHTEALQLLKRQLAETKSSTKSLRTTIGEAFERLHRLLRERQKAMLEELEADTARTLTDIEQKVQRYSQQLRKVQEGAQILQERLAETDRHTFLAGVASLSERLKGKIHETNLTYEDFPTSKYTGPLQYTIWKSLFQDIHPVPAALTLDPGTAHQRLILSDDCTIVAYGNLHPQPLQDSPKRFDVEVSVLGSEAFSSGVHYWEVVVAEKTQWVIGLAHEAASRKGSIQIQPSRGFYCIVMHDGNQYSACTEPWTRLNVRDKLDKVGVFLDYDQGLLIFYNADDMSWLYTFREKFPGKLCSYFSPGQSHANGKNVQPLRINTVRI
Sequence (Q9H257 whole entry, looked up, the tested form may be a part): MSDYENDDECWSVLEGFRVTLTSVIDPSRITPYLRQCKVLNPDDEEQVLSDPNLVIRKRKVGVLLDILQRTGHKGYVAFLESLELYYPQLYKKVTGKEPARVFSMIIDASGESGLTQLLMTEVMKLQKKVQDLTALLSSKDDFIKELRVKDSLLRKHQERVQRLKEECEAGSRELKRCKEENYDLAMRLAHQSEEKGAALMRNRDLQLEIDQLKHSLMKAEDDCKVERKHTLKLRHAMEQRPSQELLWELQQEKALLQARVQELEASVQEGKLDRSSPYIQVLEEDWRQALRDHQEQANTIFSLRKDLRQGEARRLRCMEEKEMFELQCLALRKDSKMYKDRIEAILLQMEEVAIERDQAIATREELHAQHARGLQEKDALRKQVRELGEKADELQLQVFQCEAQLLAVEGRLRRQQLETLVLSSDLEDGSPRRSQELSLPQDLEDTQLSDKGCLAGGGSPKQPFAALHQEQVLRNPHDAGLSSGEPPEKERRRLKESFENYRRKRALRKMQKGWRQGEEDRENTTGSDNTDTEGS

SMILES	activity change, negative = inhibition
O=C(NCc1ccco1)c1ccc(S(=O)(=O)N2CCOCC2)cc1	19.9%
O=C(Nc1ccc2oc(-c3ccncc3)nc2c1)c1ccc2c(c1)OCCO2	-1.89%
c1coc(-c2cn3ccc4ccccc4c3n2)c1	-1.55%
Cc1ccc(-c2nn(-c3ccccc3)cc2CN(Cc2ccccc2)C(=O)CCC(=O)O)o1	7.87%
Cc1cccc2nc(CSCc3ccco3)cn12	-4.69%
O=C(NCc1ccco1)[C@@H]1CSC2c3ccccc3C(=O)N21 (stereo partly specified)	-0.672%
O=C(NCc1ccco1)C1CCCN(S(=O)(=O)c2cccc3nonc23)C1 (stereo unspecified)	0.63%
Cc1ccc(Cc2cnc(N)s2)o1	18.6%
O=C(NCC1CCCO1)c1cc(-c2ccco2)nc2ccccc12 (stereo unspecified)	-3.93%
O=C(COC(=O)c1cc(-c2cccs2)nc2ccccc12)NCc1ccco1	-1.49%
CCCN1CCc2nc(SCc3nc(-c4ccc(OC)cc4OC)oc3C)[nH]c(=O)c2C1	-0.271%
Cc1cccc(Nc2nc(C(=O)Nc3cc(F)ccc3F)nc3ccccc23)c1	1.63%
O=C(COC(=O)c1ccccc1Oc1ccccc1)NCc1ccco1	3.86%
N#Cc1c2ccc(OCC(=O)NCc3ccco3)cc2n2ccccc12	0.334%
CCn1ccnc1C1CCN(C(=O)CCn2c(C)nc3ccccc32)CC1	-6.29%
O=C(Cc1cccs1)Nc1nnc(Cc2ccccc2)s1	10.6%
COc1ccc(N2Cc3cccc(C(=O)NC(C)CCc4ccco4)c3C2=O)cc1 (stereo unspecified)	0.962%
O=C(NCc1ccco1)c1c2c(nc3ccccc13)CCC2	-3.42%

SMILES	activity change, negative = inhibition
O=C(O)c1cc(-c2ccco2)nc2ccccc12	15.8%
Fc1ccc(CSc2nnc(-c3cccnc3)n2Cc2ccco2)cc1	0.116%
C[C@H](CO)N1C[C@H](C)[C@@H](CN(C)CC2CCCCC2)OCCCC[C@H](C)Oc2ccc(NS(=O)(=O)c3cn(C)cn3)cc2C1=O	9.05%
CN(c1ccccc1C(=O)NCc1ccco1)S(C)(=O)=O	-3.12%
O=C(O)COCC(=O)NCc1ccco1	1.03%
O=S(=O)(Nc1nc2ccc(S(=O)(=O)N3CCCCC3)cc2s1)c1ccccc1	-0.733%
Cn1cccc1CNCCCSc1ncccn1	1.41%
O=C(CCn1cncn1)N1CCC(n2cc(-c3ccccn3)nn2)CC1	3.29%
O=C(Nc1nccs1)c1cc(-c2ccco2)nc2ccccc12	-0.894%
Cc1sc2ncnc(SCc3ccco3)c2c1C	-1.85%
Cc1cc(C(=O)NCc2ccco2)on1	-1%
COCCn1c(C)cc(-c2csc(N)n2)c1C	0.765%
COc1ccc(N2CC3=C(N2)c2ccccc2CC3)cc1	25.5%
Cc1occc1C(=O)NCc1cccc(CNC(=O)c2ccoc2C)c1	3.25%
NC(=O)C1(N2CCCCC2)CCN(c2ncc(NC(=O)c3cccc(Cl)c3)cc2C(=O)O)CC1	-53.8% (active)
CCOC(=O)C1CCN(C(=O)CN(Cc2ccccc2)S(C)(=O)=O)CC1	-5.24%
COc1ccc(S(=O)(=O)N2CCN(C(=O)c3cc4c(s3)CCC4)CC2)cc1	0.552%
N#Cc1c2c(c(NCc3ccco3)n3c1nc1ccccc13)CCC2	5.44%
